Screens as filed in PubChem BioAssay.
This is a sample that favours compounds with a hit; in the whole collection about 0.59% have one here.
Rango release inh – qHTS Assay for Inhibitors of RanGTP induced Rango (Ran-regulated importin-beta cargo) - Importin beta complex dissociation; Biochemical FRET Rango-importin beta, RanGTP-induced dissociation; Potency, µM (titrated, usually from 46.1 µM), for inactives: at the highest dose activity change, negative = inhibition; 340,000 tested, 0.071% active; AID 540253, 2011; further: potency means the concentration at half of the fitted maximal effect; % of control where 0% means no effect; nearly all actives have a fitted effect of over 45% in size
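Compounds sat 5 min at room temperature with 0.1 uM Rango biosensor plus 0.25 uM importin beta, then FRET pre-read. RanGTP-RCC1 (0.6 uM Ran, 2mM GTP, 0.2 uM RCC1) added for 45 min, and the CFP/YFP post-read measured blocked complex dissociation.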
Giardia kill – Small Molecules that selectively kill Giardia lamblia: qHTS | 340,000 tested, 0.15% active | Giardia lamblia trophozoite viability | activity change, % at 7.66 µM, hits read low; in the data active means activity change below about -80%; inconclusive means between about -30% and that limit;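 further: parasites exposed to compound for two days anaerobically before the ATP read; on the % scale 0 is the no-effect control and ±100 the full control effect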
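Each well holds 100 Giardia trophozoites and compound. After two days (48 hrs) at 37 deg C in anaerobic conditions, ATP is quantified by luminescence.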
a7 integrin act – qHTS for Activators of Integrin-Mediated Alleviation for Muscular Dystrophy; alpha7betagal myoblasts, beta-gal FDG fluorescence, 48 h; Potency, µM (series often up to 38.3 µM), for the others: top-dose activation, usual class: activators; 350,000 tested, 0.064% active; AID 624291, 2012; active means well fitted activation curve with a large enough effect; inconclusive means small, poorly fitted or top-dose-only effect; inactive means no such curve, though single readings can be large or run the other way;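 further: potency means the concentration at half of the fitted maximal effect; 100% = response of the positive control SU9516; nearly all actives have a fitted effect of over 60% in size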
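Alpha7betagal+/- myoblasts (passage 13) were plated 16-24 hr, then exposed to compounds (1:260 dilution of DMSO stock) for 48 hours at 37C. After MPER lysis, β-galactosidase reporter activity was read as FDG fluorescence (ex 480/em 540) after 30 minutes.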
uPA generation – qHTS for Inhibitors of Cell Surface uPA Generation | cell surface uPA generation assay, qHTS | 330,000 tested, 0.31% active | Potency, µM (top dose mostly 38.3 µM), for the others: at the highest dose activity change, negative = inhibition, hits mostly inhibitors; active means well fitted inhibition curve with a large enough effect; inconclusive means small, poorly fitted or top-dose-only effect; inactive means no such curve, though single readings can be large or run the other way; tested in mouse RAW 264.7 cells; further: potency means the concentration at half of the fitted maximal effect; on the % scale 0 is the no-effect control and ±100 the full control effect; nearly all actives have a fitted effect of over 55% in size
Rango-impB inh – qHTS Assay for Inhibitors of Rango (Ran-regulated importin-beta cargo) - Importin beta complex formation; Potency, µM (titrated, usually from 92.2 µM), inactives show at the top dose inhibition of complex formation; 340,000 tested, 0.031% active; Rango CFP/YFP FRET sensor + importin beta, 45 min; Importin subunit beta-1 (Homo sapiens), Q14974; AID 540263, 2011;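 further: potency means the concentration at half of the fitted maximal effect; 0% = DMSO wells and 100% = buffer wells lacking importin beta; nearly all actives have a fitted effect of over 15% in size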
Target sequence (Q14974 whole entry, looked up): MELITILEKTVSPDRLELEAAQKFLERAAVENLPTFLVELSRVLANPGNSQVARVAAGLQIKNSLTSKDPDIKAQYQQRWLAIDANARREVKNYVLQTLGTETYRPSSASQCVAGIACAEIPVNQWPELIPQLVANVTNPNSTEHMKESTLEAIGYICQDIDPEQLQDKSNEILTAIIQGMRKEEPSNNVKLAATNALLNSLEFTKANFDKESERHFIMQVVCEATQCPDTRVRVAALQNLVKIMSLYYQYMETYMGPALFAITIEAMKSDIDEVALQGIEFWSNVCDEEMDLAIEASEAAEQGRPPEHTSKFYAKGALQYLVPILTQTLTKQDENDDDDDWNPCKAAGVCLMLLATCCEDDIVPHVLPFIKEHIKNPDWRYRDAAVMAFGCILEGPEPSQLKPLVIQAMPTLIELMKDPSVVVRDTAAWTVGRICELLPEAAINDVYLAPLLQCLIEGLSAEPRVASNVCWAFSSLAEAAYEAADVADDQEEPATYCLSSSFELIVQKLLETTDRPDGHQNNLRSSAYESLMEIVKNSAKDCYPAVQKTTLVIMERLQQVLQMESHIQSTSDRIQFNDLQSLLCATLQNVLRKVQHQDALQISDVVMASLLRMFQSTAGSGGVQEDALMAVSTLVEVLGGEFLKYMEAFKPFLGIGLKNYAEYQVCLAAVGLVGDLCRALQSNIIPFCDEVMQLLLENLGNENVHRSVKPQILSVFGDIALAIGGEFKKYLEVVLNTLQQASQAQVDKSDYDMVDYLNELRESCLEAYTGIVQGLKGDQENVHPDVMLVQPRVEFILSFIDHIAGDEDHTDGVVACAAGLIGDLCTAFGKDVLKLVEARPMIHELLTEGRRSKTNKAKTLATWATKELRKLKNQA
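FRET biosensor (snurportin 1 IBB flanked by EYFP and cerulean), 50 nM, with compound 5 min, then 0.125 microM importin beta in PBS, 1 mM DTT, 0.02% Tween-20, 0.1% BSA. CFP/YFP ratio read after 45 min at room temperature; pre-read flags interference.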
Starred values were filed as active, the others as inactive; ? = inconclusive; · = not tested or not shown; [ ] = dose if it differs, or a comment. Unless noted, the call rests on the fitted dose curve.

SMILES	Rango release inh	Giardia kill	a7 integrin act	uPA generation	Rango-impB inh
Cc1ccc(Nc2nnc(SCC(=O)NCCN3C(=O)CSC3=O)s2)cc1C	14%	-11	-3%	5µM*	-2%
Oc1cc(O)cc(/C=C/c2ccc(O)c(O)c2)c1	-14%	-30	·	7.9µM*	-2%
CCNC(=O)COC(=O)c1cc(-c2ccco2)nc2ccccc12	-26%	0	5.6µM*	-1%	?
O=[N+]([O-])c1ccc(N2CCN(Cc3ccc([N+](=O)[O-])o3)CC2)cc1	24%	?	-20%	-5%	2%
Cc1cnc(NC(=O)c2sc3ccccc3c2Cl)s1	-3%	?	3%	-6%	4%
CC1CC(C)CN(c2oc(-c3ccc(OCc4ccccc4Cl)cc3)nc2C#N)C1 (configuration not stated)	·	20	·	·	·
O=C(NCc1ccco1)/C(=C/c1ccc(C(F)(F)F)cc1)c1nc2ccccc2[nH]1	18µM*	-1	-26%	?	?
COC(=O)C1=Cc2cc(OC)cc([N+](=O)[O-])c2OC1N1CCOCC1 (configuration not stated)	2%	-4	0%	10%	0%
COCCCn1c(SCC(=O)N2CCCC2=O)nc2ccccc2c1=O	·	·	-6%	·	·
O=C(Nc1ccc(Cl)cn1)c1cccc2ccccc12	-18%	-5	0%	8.9µM*	-2%
COc1ccc(C(=O)N/C(=C/c2cccnc2)C(=O)N2CCN(C)CC2)cc1OC	19%	16	4.5µM*	-1%	0%
Fc1ccc(-c2ccnn2-c2ccccc2)cc1	-9%	-5	4.5µM*	3%	-1%
COc1ccc(CCn2c(=S)[nH]c(=O)c3c(C)cc(C)nc32)cc1OC	·	14	·	·	·
Cc1ccc(CNc2nc3ccccc3n2C)cc1	1%	6	10%	4µM*	-4%
COc1ccccc1CNS(=O)(=O)c1ccc(Cl)s1	-4%	23	6.3µM*	-5%	2%
COc1ccc(Cl)cc1NC(=O)CN(C)C(=O)/C=C/c1ccco1	-1%	-14	-15%	-6%	-4%
CC(=O)Nc1ccn(C2OC(C(COC(C)=O)NC(=O)C(CCCCNC(=O)OCc3ccccc3)NC(=O)OC(C)(C)C)C(OC(C)=O)C2OC(C)=O)c(=O)n1 (configuration not stated)	·	-23	·	·	·
CC1CCN(c2nc3ccc(C(=O)NCCCN4CCCCC4C)cc3s2)CC1 (configuration not stated)	27%	18	-51%	11µM*	-4%
Cc1ccc(N2C3=C(C(=O)CC(C)(C)C3)C(c3cn(C)nc3C)C3=C2CC(C)(C)CC3=O)cc1	?	-21	-50%	-11%	?
COc1ccc2nc(NC(=O)c3c(C)noc3C)sc2c1	28%	-27	71%	?	1%
CC1=CC(=O)C(C(C)C)=C/C1=N/OS(=O)(=O)c1ccccc1	1%	-9	-63%	4µM*	-1%
CCc1ccc(OCCn2c(CCNC(=O)C3CCCCC3)nc3ccccc32)cc1	·	8	·	·	·
Oc1cccc(-c2nnc(-c3cccc(O)c3)nn2)c1	2%	-80*	-41%	-8%	1%
C=CCc1c(C)nc(-c2ccccc2)nc1N/N=C/c1ccccc1	2%	-4	11µM*	-8%	2%
COc1ccc(C2C=C3CNS(=O)(=O)C3CC2OC(=O)c2cccc(C)c2)cc1 (configuration not stated)	·	-8	·	·	·
SMILES	Rango release inh	Giardia kill	a7 integrin act	uPA generation	Rango-impB inh
COc1cccc(/C=C2/SC(=S)N(CC(=O)Nc3nccs3)C2=O)c1	·	-20	·	·	·
CCOC(=O)c1nnn(-c2ccc([N+](=O)[O-])cc2[N+](=O)[O-])c1C	1%	?	-51%	8.9µM*	-2%
O=C1NCCN1c1ncc([N+](=O)[O-])s1	31%	-88*	·	19%	-1%
Cc1ccc(O)c(-c2cc(-c3ccc(F)cc3)no2)c1	1%	?	0%	10µM*	-3%
O=C(Nc1cc(S(=O)(=O)N2CCOCC2)ccc1N1CCOCC1)c1ccc([N+](=O)[O-])s1	0%	-89*	-15%	?	6%
COc1ccccc1CCNC(C)CCc1ccc(O)cc1 (configuration not stated)	-9%	-13	-21%	0%	-1%
CCC(C(=O)O)N1C(=O)/C(=C/c2cccn2C)SC1=S (configuration not stated)	?	-3	-8%	8%	?
COc1cccc(NC(=O)Nc2nccc(C)n2)c1	9%	?	15%	2.5µM*	2%
Fc1ccc(NC(=S)NCCN2CCOCC2)cc1	6%	1	?	-1%	-2%
Cc1cc(NC(=O)CSc2nc(-c3cccs3)nc3ccccc23)no1	4%	-21	-56%	1.8µM*	-7%
O=C(Cc1ccccc1)NCc1ccc(-n2cccc2)cc1	9%	6	-18%	1.8µM*	8%
O=[N+]([O-])c1cccc(S(=O)(=O)N2CCN(S(=O)(=O)N3CCOCC3)CC2)c1	5%	-26	10µM*	-4%	-1%
Clc1ccc(Nc2nc(NCc3ccco3)nc3nccnc23)cc1	·	16	·	·	·
O=C(Oc1cc2oc(=O)c3c(c2cc1Cl)CCCC3)c1cccs1	8.2µM*[inhibitor]	3	13%	-9%	?
CN1C(=O)/C(=C/c2ccc(O)c([N+](=O)[O-])c2)N(C)C1=S	-30%	-91*	1%	8%	?
CCN/C=C(\C#N)S(=O)(=O)c1ccc(Br)cc1	-9%	13	-10%	6%	6%
COC(=O)COc1cccc2c(=O)n(CC(=O)NCc3ccc(F)cc3)ccc12	0%	-18	-30%	0.63µM*	?
CC(C(=O)O)N1C(=O)/C(=C/c2cccn2C)SC1=S (configuration not stated)	2.6µM*	-22	4%	-3%	?
COc1ccccc1N1CCN(S(=O)(=O)CCNC(=O)c2ccco2)CC1	·	·	15%	·	·
CC(Oc1ccc2c3c(c(=O)oc2c1)CCC3)C(=O)NCCCn1ccnc1 (configuration not stated)	-8%	-5	4%	5%	-3%
